Laboratory results from PubChem BioAssay (NCI).
About 79,000 compounds went through this panel and 15% of them were active in at least one assay; those are over-represented in the sample as a whole. Values without a mark were called inactive. The source made the active and inactive calls. Rule as the data show it: active = growth inhibition above about 70%; inactive = the rest. Where a SMILES comes first, the peptide text is derived from it. The star is where a group is joined. Cbz = O=C(OCc1ccccc1)*; Bn = c1ccc(C*)cc1

How the values were obtained:
[1] = NCI Yeast Anticancer Drug Screen. Data for the rad50 strain (AID 155);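 also: 0% = growth of vehicle-only cultures of the same strain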; details: S. cerevisiae rad50 strain growth inhibition; at 50.0 µM; stronger effect = higher value
In short: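 Vehicle-treated cultures provide the reference for the growth inhibition reported for compound-exposed, repair-deficient yeast.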

[2] = NCI Yeast Anticancer Drug Screen. Data for the mec2-1 strain (AID 157); details: S. cerevisiae mec2-1 strain, at 50.0 µM, stronger effect = higher value
In short: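 Strain: mec2-1 (DNA repair/cell cycle alteration). Compound exposure, then growth measured; inhibition expressed relative to vehicle.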

[3] = NCI Yeast Anticancer Drug Screen. Data for the sgs1 mgt1 strain (AID 161);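 also: 0% = growth of cultures given vehicle only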; details: S. cerevisiae sgs1 mgt1 strain, at 50.0 µM, stronger effect = higher value
In short: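 Read-out: growth inhibition vs vehicle controls. Cells: mutant yeast strain deficient in DNA damage repair.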

[4] = NCI Yeast Anticancer Drug Screen. Data for the cln2 rad14 strain (AID 165);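 also: 0% = growth equal to vehicle treated cultures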; details: S. cerevisiae cln2 rad14 strain, at 50.0 µM, stronger effect = higher value
In short: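 Compounds are applied to the cln2 rad14 yeast strain, and growth is then compared with that of vehicle-treated cultures to give inhibition.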

[5] = NCI Yeast Anticancer Drug Screen. Data for the bub3 strain (AID 167); details: S. cerevisiae bub3 mutant strain, at 50.0 µM, stronger effect = higher value
In short: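 Mutant yeast screening strain plus compound; vehicle-treated cultures serve as the 0% inhibition reference.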

[6] = NCI Yeast Anticancer Drug Screen. Data for the mlh1 rad18 strain (AID 175); details: S. cerevisiae mlh1 rad18 strain growth inhibition; at 50.0 µM; stronger effect = higher value
In short: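 Read-out is yeast growth inhibition, calculated against vehicle-only controls. The compound was applied to a strain engineered with DNA damage repair alterations.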

SMILES | growth inhibition [1] | growth inhibition [2] | growth inhibition [3] | growth inhibition [4] | growth inhibition [5] | growth inhibition [6]
CC(=O)NNc1nc(C)c(C(/C=C/c2ccc(Cl)cc2)=N/NC(=S)NN)s1 | 34.1% | 20.4% | 45% | 15.8% | 11.8% | 9.75%
COc1ccc(-c2c(-c3ccccc3)c(-c3ccccc3)nn2-c2ccccc2)cc1 | 45.2% | 4.85% | 34.8% | 22.4% | 2.5% | 20.9%
CCCCCCCCCCCCCCCCS(=O)(=O)N/N=C(/c1ccccc1Cl)N1CCOCC1 | -10.6% | -35.4% | -7.1% | 16.4% | -22.6% | -6.75%
CC(C)C(NC(=O)C(CSCc1ccccc1)NC(=O)OCc1ccccc1)C(N)=O (stereo unspecified) (Cbz-Cys(Bn)-Val-NH2; configuration not given here) | 8.8% | 16.1% | 1.6% | -3.65% | -0.9% | 30.6%
O=c1nc(NC(c2ccccc2)(c2ccccc2)c2ccccc2)ccn1CCCl | -5.35% | 4.55% | -1.5% | -23.9% | -20.9% | -9.7%
O=C(O)C1CSC2(CCCC2)N1 (stereo unspecified) | 16.6% | 4.15% | 12.1% | 4.35% | 5.7% | -1.6%
CNC1C(O)C(OC2C(N)CC(N)C(OC3OC(CN)=CCC3N)C2O)OCC1(C)O (stereo unspecified) | -17.3% | -43.3% | -34.1% | -15.6% | -25.8% | -5.15%
O=C(Nc1cccc(Cl)c1Cl)Oc1ccc(Cl)cc1C(=O)c1ccccc1 | -7.8% | -1% | -17.1% | 4.5% | -12.9% | -27.4%
Cc1ccc(S(=O)(=O)Oc2ccccc2OS(=O)(=O)c2ccc(C)cc2)cc1 | 3.4% | 2.35% | -13.9% | -4.1% | -5% | 0.75%
Cc1ccc(CN(C)N=Nc2ccc(C#N)cc2)cc1 | 2.55% | 34.2% | 45.6% | 12.1% | 65.3% | 6.7%
OCc1ccc(O)c(CO)n1 | -8.85% | -26.3% | -3.35% | 5.4% | -20.6% | 7.55%
COc1ccc(NC(=O)c2cc3ccccc3cc2OC(=O)NC(C)(C)C)cc1 | -12.5% | -13.3% | -7.15% | 2.5% | -0.15% | -32.8%
CCOC(=O)C(=O)Nc1cccc(NC(=O)C(=O)OCC)n1 | 2.5% | -21.6% | -19.1% | 4.4% | -13.8% | -6.05%
NC(=O)Nc1nc(-c2ccccc2)no1 | -16.7% | 7.15% | -17% | -50.6% | -6.75% | -16.1%
C[Si](C)(C)C#CC(O)CS(=O)c1ccccc1 (stereo unspecified) | -19.5% | -19.4% | -13.3% | -3.7% | -6.45% | -17.1%
COc1ccc(C(=O)c2ccc(OC)cc2)cc1 | -15.1% | -27.1% | -3.1% | -17.6% | 1.6% | -15.1%
COC(=O)/C(=C/c1ccccc1)N(C(C)=O)C(C)=O | 0.05% | -1.6% | 10.3% | -1.5% | 13.4% | 8.5%
CCN(CC)c1ccc(NC(=S)Nc2ccc(N(CC)CC)cc2)cc1 | 23.3% | -0.5% | 4.95% | -66% | 22.2% | -22.9%
Cc1cc(C(=O)O)c2cc(Br)ccc2n1 | 4.2% | 12.3% | 15.2% | 17.3% | 11.2% | -4.5%
CN(C)C(=O)NNC(=O)N(C)C | 1.75% | 20.5% | 12.8% | -22.5% | 6.85% | -0.7%
COC(=O)CC1C=CC(OC)[C@@]2(C)C(=O)C=C(C)C(=O)[C@@H]12 (stereo partly specified) | 4.85% | -1.95% | 18.6% | -16.6% | 3.8% | 3.15%

SMILES | growth inhibition [1] | growth inhibition [2] | growth inhibition [3] | growth inhibition [4] | growth inhibition [5] | growth inhibition [6]
O=C1C=CC(=O)N1C(c1ccccc1)(c1ccccc1)c1ccccc1 | 99% (active) | 99.7% (active) | 99.5% (active) | 99% (active) | 99.5% (active) | 99.5% (active)
O=c1[nH]c2cc(Cl)c(Cl)cc2c2ccc(Cl)cc12 | 12.2% | -5.55% | -0.35% | -38% | -15.6% | -14.1%
CN(c1ccccc1)S(=O)(=O)c1cccc([N+](=O)[O-])c1 | -25.3% | -44.5% | 0% | -9.5% | 24.3% | -1.55%
CCS(=O)(=O)/C=C/c1cccnc1 | 0.45% | -4.8% | -11.4% | -51.5% | 3.05% | 9.5%
CSc1ccc(NC(=O)CCc2ccccc2)cc1 | 7.7% | 6.45% | 13.2% | -4% | 41.5% | 24.1%
O=C(NC(=O)C(F)(F)F)Nc1cccc(C(F)(F)F)c1 | 15.6% | 1.1% | -14.1% | -4.85% | -8.25% | 2.9%
COc1ccccc1C(=O)NO | -14.1% | -27.2% | -22.9% | 8.05% | -14.2% | -7.55%
Nc1nc(SC2CCCCC2)nc2c1ncn2C1OC(CO)C(O)C1O (stereo unspecified) | -49.5% | -33% | -8.15% | 0.7% | -4.75% | -13.7%
CC(C)c1ccc(/C=C2/C=C(c3ccc4ccccc4c3)OC2=O)cc1 | -9.25% | -1.7% | -31.8% | -3.75% | -17.8% | -18.9%
CCN(CC)CCN(C)C(=O)C(=O)c1ccccc1 | -20.1% | -0.85% | -10.6% | 9.75% | 4.8% | -8.2%
C/C(N=NS(=O)(=O)c1ccccc1)=C1\C=CC=CN1O | -7.9% | -1.5% | -4.55% | 2.5% | 12.9% | -9%
COc1ccc2c(O)c(Oc3ccc(Cl)cc3)c(=O)oc2c1 | -4.2% | -1.1% | -1.45% | 2.6% | 7.95% | 22.4%
COc1cc(OC)c(C2c3cc4c(cc3OC(C)(N3CCCC3)C2C)OCO4)c(OC)c1 (stereo unspecified) | 4.5% | 14.6% | 5.25% | -8.65% | 9.45% | 20.3%
CCOC(=O)/C=C/c1ccc(OCC)cc1 | -2.4% | 2.55% | -7.15% | -17.2% | -1.35% | -21%
CCCCS/C=C\SCCCC | 2.85% | 7.55% | -8.5% | -26.4% | 6.7% | -1.65%
CCC(C)C(=O)OCC1(c2ccc(C)cc2OC(=O)C(C)C)CO1 (stereo unspecified) | 15.7% | -2.45% | 19.2% | -1% | -6% | 12.2%
Nc1c(-c2nc3ccccc3[nH]2)sc(=S)n1-c1ccccc1 | -6.4% | -21.4% | 1.75% | 2.2% | -4.2% | -17.9%
O=C1C2=C(OCO2)C(=O)C2=C1OCO2 | 2.65% | 20.8% | 21.1% | 3.7% | 9.95% | 3.2%
COC(=O)C1C(=O)C2CCC1C(=O)C2C(=O)OC (stereo unspecified) | 1.95% | -2.8% | 16.4% | 4.1% | 9.75% | 22.7%
CCC1(CN(C)C)CC/C(=C\c2ccc(OC)c(OC)c2)C1=O (stereo unspecified) | 13.2% | 0% | -1.25% | 15.9% | 7.8% | 25.2%
